SW480 rereplic – DNA re-replication induction in SW480 cells; SW480 DNA re-replication, Hoechst DNA content imaging, 48 h; Potency, µM (doses to about 46.1 µM), for the others: at the highest dose re-replication activation, actives largely listed as activators; actives 1.8% (n = 340,000); further: % of control where 0% means no effect; nearly all actives have a fitted effect of over 55% in size
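DNA re-replication was detected as more nuclei of elevated Hoechst intensity after 48 hr exposure to compound (23 nL pinned per well of 250 cells).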
KB-3-1 tox – kills parental KB-3-1 adenocarcinoma cells; KB-3-1 viability, CellTiter-Glo ATP luminescence, 72 h; Potency, µM (doses to about 46.1 µM), actives largely listed as cytotoxic; actives 1.4% (n = 400,000); further: on the % scale 0 is the no-effect control and ±100 the full control effect; nearly all actives have a fitted effect of over 60% in size
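KB-3-1 parental drug-naive adenocarcinoma cells in DMEM/10% FBS, incubated 72 h at 37 C with pin-transferred compounds across a concentration series. Viability by CellTiter-Glo luminescence; concentration-response curves fitted after normalization.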
HT1080 IDH1KD tx – toxicity to HT-1080 IDH1 knockdown cells (counter line) | HT-1080 IDH1 knockdown viability, ATP luminescence, 48 h | Potency, µM (top dose mostly 46.1 µM), without a hit: at the top dose activity, negative = toxicity, hits mostly cytotoxic | actives 2% (n = 360,000) | AID 686971;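 further: 0% = DMSO wells and -100% = cell-free medium wells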
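IDH1KD HT-1080 cells, 750/well, RPMI + 5% FBS; compound pinned after 2 h settling; 48 h, 37 °C; CellTiter-Glo luminescence; % activity normalised to DMSO and no-cell wells; curves fitted, classed by r2 and efficacy.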
HT1080-NT tox – kills 2HG-producing HT-1080-NT fibrosarcoma cells | Potency, µM (top dose mostly 46.1 µM), for inactives: top-dose activity, negative = less viability, usual class: cytotoxic | actives 1.6% (n = 360,000) | HT-1080-NT fibrosarcoma viability, CellTiter-Glo ATP luminescence, 48 h | AID 686970;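 further: NT is the 2HG producing partner of a matched IDH1 knockdown line; 0% = DMSO-treated cells and -100% = media-only wells without cells; nearly all actives have a fitted effect of over 55% in size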
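Compounds were tested in concentration-response format on HT-1080-NT cells for 48 hours at 37 degrees C. Cell viability came from CellTiter-Glo luminescence; curves were classified by r2, response magnitude and activity.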
MCF10A rerep – DNA re-replication induction in MCF 10a cells | Potency, µM (titrated, usually from 46.1 µM), without a hit: at the highest dose activity, positive = re-replication, most hits filed as activators | actives 2.9% (n = 350,000) | AID 624296 | MCF 10A DNA re-replication, Hoechst nuclear intensity, 48 h; further: % of control where 0% means no effect; nearly all actives have a fitted effect of over 50% in size
KB-V1 MDR tox – KB-V1 MDR subline cytotoxicity | KB-V1 MDR cells viability, CellTiter-Glo, 72 h | Potency, µM (titrated, usually from 46.1 µM), usual class: cytotoxic | actives 3.4% (n = 400,000); further: on the % scale 0 is the no-effect control and ±100 the full control effect; nearly all actives have a fitted effect of over 60% in size
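Drug-selected KB-V1 cells, grown in DMEM lacking phenol red with 10% FBS, receive compound titrations; after three days at 37 degrees C, surviving cell ATP is quantified by CellTiter-Glo luminescence and responses normalized and curve-fitted.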
An asterisk follows results filed as active; [ ] = dose if it differs, or a comment. Most compounds without a hit are left out; they make up all but 7.9% or so of the library. The call rests on the fitted dose curve; in most records, active means well fitted curve in the direction sought with a large enough effect; inconclusive means small, poorly fitted or top-dose-only effect, or another doubt; inactive means no such curve, though single readings can be large; an effect the other way counts as inactive or inconclusive. Potency means the concentration at half of the fitted maximal effect.

Screening CCOc1ccc(NC(=O)COC(=O)c2ccc3c(c2)OCO3)cc1 returned SW480 rereplic -5%, KB-3-1 tox inactive, HT1080 IDH1KD tx 1%, HT1080-NT tox -1%, MCF10A rerep -1% and KB-V1 MDR tox inactive.
CCOC(=O)c1cnc(-n2cc(C)cn2)nc1Nc1ccccc1OC was read as SW480 rereplic 10%, KB-3-1 tox inconclusive, HT1080 IDH1KD tx 28%, HT1080-NT tox -4%, MCF10A rerep 18% and KB-V1 MDR tox 1.8µM*.
For CCOc1ccc(Cl)cc1S(=O)(=O)N1CCN(c2ccc(C)c(C)c2)CC1 the results were SW480 rereplic inconclusive, KB-3-1 tox inactive, HT1080 IDH1KD tx -7%, HT1080-NT tox 3%, MCF10A rerep 8% and KB-V1 MDR tox 15µM*.
COc1ccc(C)cc1N(C(=O)COc1ccccc1)c1nc2ccccc2s1 was read as SW480 rereplic 4%, KB-3-1 tox inactive, HT1080 IDH1KD tx -10%, HT1080-NT tox 2%, MCF10A rerep 3% and KB-V1 MDR tox 21µM*.
`CCOC(=O)c1c(NC(=O)c2ccc(Cl)s2)sc(C)c1C` gave SW480 rereplic inconclusive, KB-3-1 tox inactive, HT1080 IDH1KD tx 22%, HT1080-NT tox 0%, MCF10A rerep inconclusive and KB-V1 MDR tox inactive.
`COc1cc2c(cc1OC)CN(c1nc(CN3CCOCC3)nc3sc4c(c13)CCCC4)CC2` gave SW480 rereplic 8%, KB-3-1 tox inconclusive, HT1080 IDH1KD tx inconclusive, HT1080-NT tox -12%, MCF10A rerep 18µM* and KB-V1 MDR tox inconclusive.
For CCOC(=O)c1ccccc1O the results were SW480 rereplic -6% and MCF10A rerep 5%.
`CCOc1ccccc1N1CCN(C(=O)c2ccc(Cl)c(S(=O)(=O)N3CCCCC3)c2)CC1` gave SW480 rereplic -5%, KB-3-1 tox inactive, HT1080 IDH1KD tx -24%, HT1080-NT tox -21%, MCF10A rerep inconclusive and KB-V1 MDR tox 7.3µM*.
COc1cccc(CC(=O)Nc2ccc3c(c2)c(=O)n(C)n3-c2ccc(C(C)(C)C)cc2)c1 was read as KB-3-1 tox inactive, HT1080 IDH1KD tx -26%, HT1080-NT tox inconclusive and KB-V1 MDR tox inactive.
For CCN(CC)c1ccc(/C=N/N(c2ccccc2)c2ccccc2)c(O)c1 the results were SW480 rereplic inconclusive, KB-3-1 tox inactive, HT1080 IDH1KD tx -12%, HT1080-NT tox -3%, MCF10A rerep inconclusive and KB-V1 MDR tox 16µM*.
`CC(C)CC(NC(=O)C1CCCCC1)C(=O)N1CCN(c2ccccn2)CC1` (stereo unspecified) gave SW480 rereplic -4%, KB-3-1 tox inactive, HT1080 IDH1KD tx -3%, HT1080-NT tox -2%, MCF10A rerep 0% and KB-V1 MDR tox 2.6µM*.
`COc1ccc(C(=O)c2coc3c2C(=O)C(=O)c2ccccc2-3)cc1` gave SW480 rereplic inconclusive, KB-3-1 tox inactive, HT1080 IDH1KD tx inconclusive, HT1080-NT tox inconclusive, MCF10A rerep inconclusive and KB-V1 MDR tox inactive.
For Cc1ccc(CNC(=O)c2cncc(Br)c2)cc1 the results were SW480 rereplic -5%, KB-3-1 tox inactive, HT1080 IDH1KD tx -4%, HT1080-NT tox 6%, MCF10A rerep 3% and KB-V1 MDR tox inactive.
CCCN(C(=O)COC(=O)C12CCC(=O)N1c1ccccc1S2)c1c(N)n(Cc2ccccc2)c(=O)[nH]c1=O (stereo unspecified) was read as SW480 rereplic -13%, KB-3-1 tox inactive, HT1080 IDH1KD tx 13%, HT1080-NT tox 0%, MCF10A rerep -1% and KB-V1 MDR tox inactive.
For COc1nc(N(c2ccccc2)c2ccccc2)nc(-n2ccnc2)n1 the results were SW480 rereplic -5%, KB-3-1 tox inactive, HT1080 IDH1KD tx -17%, HT1080-NT tox -17%, MCF10A rerep 16µM* and KB-V1 MDR tox inconclusive.
For CCN1C(=O)S/C(=C/c2ccc(Sc3nc4ccccc4[nH]3)o2)C1=O the results were SW480 rereplic 1.5µM*, KB-3-1 tox inactive, HT1080 IDH1KD tx inconclusive, HT1080-NT tox -12%, MCF10A rerep inconclusive and KB-V1 MDR tox inconclusive.
`O=C1C2C3c4ccccc4C(c4ccccc43)[C@@H]2C(=O)N1c1cccnc1` (stereo partly specified) gave SW480 rereplic -1%, KB-3-1 tox inactive, HT1080 IDH1KD tx 7%, HT1080-NT tox 4%, MCF10A rerep 9% and KB-V1 MDR tox inactive.
COC(=O)c1onc(C(=O)c2ccccc2)c1C(=O)OC was read as SW480 rereplic 0%, KB-3-1 tox inactive, HT1080 IDH1KD tx 3%, HT1080-NT tox 13%, MCF10A rerep 2% and KB-V1 MDR tox inactive.
For CCN(CC)CCn1c(=S)[nH]c2ccc(Cl)cc2c1=O the results were SW480 rereplic 29%, KB-3-1 tox inactive, HT1080 IDH1KD tx inconclusive, HT1080-NT tox inconclusive, MCF10A rerep 19% and KB-V1 MDR tox inactive.
Cc1csc2nc(O)c(C(=O)NC3CCCCCC3)c(=O)n12 was read as SW480 rereplic -604%, KB-3-1 tox inactive, HT1080 IDH1KD tx -22%, HT1080-NT tox -26%, MCF10A rerep -9% and KB-V1 MDR tox inconclusive.
Screening S=C(Nc1ccc2nsnc2c1)NC1CCCCC1 returned SW480 rereplic 6%, KB-3-1 tox inactive, HT1080 IDH1KD tx 17%, HT1080-NT tox 23%, MCF10A rerep -37% and KB-V1 MDR tox 16µM*.
Screening CCCn1nc(C(=O)N2CC(=O)Nc3ccccc32)c2ccccc2c1=O returned SW480 rereplic 15µM*, KB-3-1 tox 8.2µM*, HT1080 IDH1KD tx inconclusive, HT1080-NT tox inconclusive, MCF10A rerep 15µM* and KB-V1 MDR tox 21µM*.
COc1ccc(C=NCCC2(O)CC(C)N(C)CC2C)cc1 (stereo unspecified) was read as SW480 rereplic 0%, KB-3-1 tox inactive, HT1080 IDH1KD tx -1%, HT1080-NT tox -3%, MCF10A rerep -1% and KB-V1 MDR tox inactive.
`CN1CCCN(C(=O)c2ccc(Cl)c(S(=O)(=O)N(C)c3ccccc3)c2)CC1` gave SW480 rereplic 13%, KB-3-1 tox inactive, HT1080 IDH1KD tx 4%, HT1080-NT tox -3%, MCF10A rerep 21µM* and KB-V1 MDR tox inconclusive.
Screening CCCn1c(N)c(C(=O)CSc2ncn[nH]2)c(=O)n(C)c1=O returned SW480 rereplic -4%, KB-3-1 tox inactive, HT1080 IDH1KD tx 17%, HT1080-NT tox 13%, MCF10A rerep -2% and KB-V1 MDR tox inactive.
Screening CCOc1ccc(NC(=O)CCC(=O)c2ccc(OC)cc2)cc1 returned SW480 rereplic -6%, KB-3-1 tox inactive, HT1080 IDH1KD tx -2%, HT1080-NT tox 2%, MCF10A rerep -3% and KB-V1 MDR tox inactive.

Screens as filed in PubChem.
